DRD3 agonist – activates the human D3 dopamine receptor; 0.58% of 410,000 active; max activation, %; D3R DiscoveRx beta-arrestin cells, luminescence, 90 min; in the data active = max activation above about 30%; note: 0% is about no effect
Target sequence (P35462 whole entry, looked up): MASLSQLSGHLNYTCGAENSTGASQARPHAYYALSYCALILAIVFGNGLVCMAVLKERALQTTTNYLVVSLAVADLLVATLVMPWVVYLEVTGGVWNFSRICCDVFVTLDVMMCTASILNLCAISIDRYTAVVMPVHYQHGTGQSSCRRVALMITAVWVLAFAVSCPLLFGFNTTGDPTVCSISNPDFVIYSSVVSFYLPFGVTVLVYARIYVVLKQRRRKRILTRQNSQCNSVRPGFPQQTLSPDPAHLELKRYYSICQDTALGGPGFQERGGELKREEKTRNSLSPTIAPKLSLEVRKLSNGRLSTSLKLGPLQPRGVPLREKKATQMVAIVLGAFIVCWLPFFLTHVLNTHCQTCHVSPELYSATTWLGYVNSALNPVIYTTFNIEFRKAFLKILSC
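Agonist-mode cell screen: cells plated at 1500/well and incubated overnight at 37 °C, then exposed to library compounds for 90 min at 37 °C. Detection reagent was added for 30–60 min at room temperature, and luminescence was read.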
DRD3 antagonist – D3 dopamine receptor (human) antagonism; P35462; max response, negative = inhibition, %; AID 652054; 2.5% of 360,000 active; D3R cells, DiscoveRx beta-arrestin luminescence, antagonist mode; stronger effect = lower value; in the data active = max response below about -50%; note: % is set by controls: 0 for no effect and ±100 for the full control effect
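Cells plated overnight at 1500 cells/well, then exposed to library compounds with dopamine controls for 90 minutes at 37 degrees C. DiscoveRx reagent added for 30–60 minutes at room temperature; luminescence read, quantitative HTS format.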
D1 agonist – agonists of human D1 dopamine receptor. P21728. 1% of 360,000 active. HEK293 T-REx D1 cells, calcium flux, agonist mode. activation, % at 2 µM; in the data active = activation above about 30%; note: 0% is about no effect
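Inducible HEK293 T-REx D1 cells, force-coupled to calcium signalling, were plated at 4000 cells/well with tetracycline and held overnight at 30 C. After no-wash calcium dye loading, compound-evoked calcium rise over 180 s flagged agonists.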
D1 PAM – human D1 dopamine receptor positive modulation; P21728; HEK293 TREx D1 cells, calcium flux, dopamine EC20 potentiation; 0.036% of 360,000 active; potentiation, % at 10 µM; in the data active = potentiation above about 30%; note: 0% is about no effect
D1 antagonist – blocks dopamine activation of the human D1 receptor. 3.2% of 360,000 active. activity change, negative = inhibition, % at 10 µM. AID 504652. HEK293 TREx D1 cells, calcium flux, dopamine EC80; stronger effect = lower value; in the data active = activity change below about -30%; note: % is set by controls: 0 for no effect and ±100 for the full control effect
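Compound effects on dopamine-evoked calcium signalling were measured in tetracycline-induced HEK293 Trex D1 cells. Dopamine at EC80 followed a 180 s compound pre-read, and fluorescence was tracked kinetically for 180 s more.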
* = called active by the depositor; ? = inconclusive; · = no result shown; ! = not confirmed by another sample. Hits are enriched below; roughly 6.1% of the tested compounds scored in any of these assays.

SMILES | DRD3 agonist | DRD3 antagonist | D1 agonist | D1 PAM | D1 antagonist
C/C(=N\NC(=O)c1cc2ccccc2cc1O)c1ccc(C)o1 | -11 | ? | 4 | 1 | -7
CC(C)c1[nH]nc2c1C1(CCN(Cc3ccccc3)CC1)C(C#N)=C(N)O2 | 1 | -92* | 2 | -8 | 5
COc1cccc(N=c2oc3cc(O)ccc3cc2C(=O)NCC2CCCO2)c1 (stereo unspecified) | 31* | 14 | 2 | 0 | -3
CCOC(=O)c1cc(-c2ccccc2)n(CC(=O)Nc2cc(Cl)c(OC)cc2OC)c1C | -13 | · | 1 | 0 | 1
COc1cc(/C=C/c2ccc3cccc(OC)c3n2)c(O)c([N+](=O)[O-])c1 | 4 | -21 | 0 | 2 | -7
Cc1c(/C=C(\C#N)C(=O)Nc2cccc(Cl)c2)c2ccccc2n1Cc1ccccc1 | 0 | · | 32* | -1 | 6
CC(CNC1CCCCC1)OC(=O)c1ccccc1 (stereo unspecified) | -84 | -100* | -1 | -4 | 2
O=Cc1cn(CCOc2ccccc2)c2ccccc12 | -8 | 0 | 6 | -4 | -10
Cc1ccn2c(=O)cc(COc3cccc(NC(=O)Nc4cccc(Cl)c4C)c3)nc2c1 | 3 | · | -2 | -1 | 15
COc1ccccc1N(CC(=O)Nc1ccc2c(c1)OCO2)S(=O)(=O)c1ccc(C)cc1 | -10 | · | 3 | -4 | -10
CC1CCC(=O)N(CCOc2ccccc2)CC1 (stereo unspecified) | 4 | 41 | 6 | -3 | 0
COc1ccc(CC(=O)Nc2c(C(=O)N3CCN(c4ccccc4)CC3)oc3ccccc23)cc1OC | 1 | 4 | -1 | -4 | -31*!
CCCN1C(=O)/C(=C/c2c(N3CCNC(=O)C3CC(=O)OCC)nc3c(C)cccn3c2=O)SC1=S (stereo unspecified) | -21 | 10 | 216* | -1 | -19
O=C(Nc1nccs1)c1cc(-c2ccccc2)nc2ccccc12 | 44* | 16 | 1 | -3 | -10
CCc1ccccc1-n1c(N)c(C(=O)OC)c2nc3ccccc3nc21 | 4 | · | 0 | -2 | -11
COc1ccc(NC(=O)CSc2nnnn2C2CCCCC2)c(OC)c1 | 3 | -7 | 0 | -1 | 4
CCn1cc(C(=O)N(C)c2cc(C)ccc2OC)c2cc(OC)c(OC)cc2c1=O | 3 | 0 | 1 | 0 | -10
Cc1cccc(C)c1NC(=O)/C(C#N)=C/c1ccsc1 | 4 | 0 | 3 | 5 | -35*
CCc1ccccc1N(C)C(=O)Cn1cnc2sc(C)c(S(=O)(=O)N3CCN(c4ncccn4)CC3)c2c1=O | 2 | · | -2 | 0 | 14
CCCN(CCC)S(=O)(=O)c1ccc(C(=O)OCCN2C(=O)c3cccc4c(N5CCOCC5)ccc(c34)C2=O)cc1 | 1 | 23 | 113* | 1 | -16
CC(C)(C)CC(=O)NC1CC(=O)N(c2ccc3c(c2)OCCO3)C1 (stereo unspecified) | 8 | · | 6 | -3 | ·
CCCCN(CCCC)CCNC(=O)c1cc(=O)[nH]c2ccc(S(=O)(=O)N3CCCCCC3)cc12 | -17 | · | -2 | -1 | 11
O=[N+]([O-])c1ccccc1OCCCNCc1ccccc1 | -12 | -63* | 2 | -9 | -23
CCOc1ccccc1CNC(=O)c1cc2n(n1)CCCN(Cc1ccc(C)cc1)C2=O | 2 | · | -1 | 1 | 14
O=c1c(N2CCN(c3cccc(Cl)c3)CC2)csc2ccc(Cl)cc12 | -27 | · | 9 | -6 | -19
SMILES | DRD3 agonist | DRD3 antagonist | D1 agonist | D1 PAM | D1 antagonist
O=C(Oc1ccc(Cl)cc1)c1ccc(COC(=O)c2cnccn2)cc1 | 1 | 7 | 7 | 7 | -31*
Cc1ccc(C)c(CN2C(=O)c3ccccc3S(=O)c3ccc(C(=O)N4CCCCC4)cc32)c1 (stereo unspecified) | -12 | · | 1 | 2 | 8
Cc1cc2c(c(C)c1CCO)C(=O)[C@H](C)C2 | 0 | -50* | · | · | ·
Cc1ccc(NC(=O)c2nc[nH]c2C(=O)NCCCCNC(=O)c2[nH]cnc2C(=O)Nc2ccc(C)cc2)cc1 | 42* | 146 | · | · | ·
O=C(CC(NS(=O)(=O)c1ccc(Cl)cc1)c1ccco1)NCc1ccco1 (stereo unspecified) | -2 | -3 | 9 | -4 | -38*
COc1cc(-c2cc(OC)c3c(C)oc(C)c3c(=O)c2)ccc1OC(=O)c1ccccc1C | -2 | · | 10 | 0 | -6
O=C(NCCN1CCN(c2ccccc2)CC1)Nc1cccc(Cl)c1 | 13 | ? | 11 | -8 | -27
Cc1onc(-c2ccccc2Cl)c1C(=O)Nc1ccc(N2CCOCC2)cc1 | -10 | 9 | 1 | -6 | -46*
O=[N+]([O-])c1ccc(N2N=C(c3ccco3)CC2c2ccccc2)cc1 (stereo unspecified) | -12 | 20 | 50* | -5 | 1
COc1ccccc1OCC(O)CO (stereo unspecified) | 83*! | 5 | 3 | -4 | -16
CCOc1ccc(C2C(=O)N(C3CCCCCC3)CC(=O)N2Cc2ccc(F)cc2)cc1OC (stereo unspecified) | -15 | · | 2 | 0 | -1
Cc1cc(NS(=O)(=O)c2ccc(NC(=O)c3c(F)c(F)c(F)c(F)c3F)cc2)nc(C)n1 | 2 | -5 | 3 | -8 | -49*
C=CCSc1nnc(-c2cc3c(-c4ccccc4)nn(C)c3s2)n1C | -18 | -19 | 2 | -1 | -46*
Fc1ccc(CN2CCN(C(c3ccccc3)c3ccccc3)CC2)cc1 | -23 | -82* | 4 | -2 | 15
CCc1cccc(C)c1NC(=O)Cn1cc2c(n1)CCCCC2 | -5 | · | 8 | -2 | -11
COc1ccc(Nc2nc(N)c3cc(OC)c(OC)cc3n2)cc1 | -10 | · | 0 | 0 | 3
O=C(Nc1ccccc1Cl)N1CCC2(CC1)Oc1ccccc1C(=O)N2Cc1ccc(F)cc1 | 0 | · | 1 | 5 | -11
N#C/C(=C1/SC[C@@H](c2ccc(Cl)cc2Cl)S1)n1ccnc1 | 4 | · | · | · | ·
CCCCCOc1ccc(Cn2c(=O)oc3ccccc32)cc1 | 0 | · | 6 | -1 | -17
COC(=O)c1cc2ccc(OC)cc2c2cc(OC)c(OC)cc12 | 80* | 136 | · | · | ·
CCCNC(=O)C(=O)NCCC1=CCCCC1 | 0 | 3 | 2 | 9 | 0

Compound activity from PubChem.
